Results as given in PubChem BioAssay (EPA / NIEHS).
The source made the active and inactive calls. How the source made its calls: active means hit-call score of the fitted dose curve at least 0.9, where 1 is the maximum; inactive means score below 0.9.

read-out: Alkaline Phosphatase, Placental (ALPP) gene, ALPP (gene 250); test: LTEA_HepaRG_ALPP: Life Technologies and Expression Analysis (LTEA) Assay for Alkaline Phosphatase, Placental (ALPP) gene using HepaRG (AID 2283468); conditions: mRNA level, 48 h; actives raise or lower the signal;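 on AC50: ALPP transcript by TaqMan qRT-PCR normalized to ACTB GAPDH and POLR2A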
Procedure: LTEA_HepaRG is a cell based, multiplexed-readout assay that uses HepaRG, a human liver cell line, with measurements taken at 48 hours after chemical dosing on a 96-well plate.LTEA_HepaRG_ALPP is one of 102 assay component(s) measured in the LTEA HepaRG cell culture assay. It is a marker of Cell proliferation, survival, death.Data from the assay component LTEA_HepaRG_ALPP was analyzed into 1 endpoint. This assay endpoint, LTEA_HepaRG_ALPP, was analyzed with bidirectional fitting relative to DMSO as the negative control and baseline of activity. Using a type of inducible reporter, measures of mRNA induction for gain or loss-of-signal activity can be used to understand regulation of transcription factor activity. To generalize the intended target to other relatable targets, this assay endpoint is annotated to the phosphatase intended target family, where the subfamily is Cell proliferation, survival, death.
A total of 1060 chemcials from the ToxCast library were tested in eight-point concentration-response experiments. Cell culture and cytotoxicity assays were conducted at Thermo Fisher Scientific's Custom Services facility (Madison, WI). A single lot of human HepaRG cells (Thermo Fisher Scientific, Frederick, MD) was used for the cell culture experiments. 96-well format collagen type I coated plates of human HepaRG cells were prepared using established methods. Briefly, cryopreserved HepaRG cells were thawed, plated at a density of approximately 100,000 cells/well in HepaRG Thaw, Plate, and General Purpose media (HPRG770, Thermo Fisher Scientific), and incubated for 48 hours. 0.5% DMSO was selected as vehicle control to balance the requisite need of DMSO in HepaRG cultures to maintain differentiation (for example, baseline metabolism, proportions of hepatocytes vs. cholangiocytes), while enabling further hepatic receptor pathway activation (for example, PXR and CAR) in response to chemical exposure. 48 hours after plating, the culture medium was replaced with HepaRG Serum-Free Incudtion Media. Cells were exposed to each test chemical in duplicate and maintained in CO2 incubators for another 48 hours. Chemical plates were thawed to room temperature and 200x concentrations of treatment groups were prepared. 8-point conentration-reponse curves were made with the highest exposure at 100 uM, followed by half-log dilutions, all in 0.5% DMSO. Each test plate contained variouse controls, induction positive controls (1mM phenobarbital), cytotoxicity positive controls ([…] aflatoxin B1), vehicle controls (0.5% DMSO), and total lysis controls (0.5% DMSO). Cell morphology images were taken using an Essen IncuCyte FLR automated microscope, with six 96-well plates imaged in about 24 minutes. Images were captured and exported and JPEG files. Spent culture media was transfered to black-well plates for the LDH assay, and remaining media was sorted at -80 C for later use. Cells were treated with RLT buffer and frozen until shipped for gene expression analysis. Total RNA was isolated from the cell suspension in 75 uL of Buffer RLT (Qiagen, Germantown, MD 20874) by Quintiles/Expression Analysis (Durham, NC) using a custom isolation procedure. Total RNA from each plate well was transferred to a preamplification plate. Fluidigm's 96.96 Dynamic ArrayTM (Fluidigm, Amsterdam, the Netherlands) technology was used for gene expression analyses by quantitative reverse transcription polymerase chain reaction (qRT-PCR, performed by Quintiles/Expression Analysis, Durham, NC)89. Standard TaqManTM Assays (Applied Biosystems/ThermoFisher Scientific, Foster City, CA) were used to assess the expression of 93 genes selected based on their selectivity and sensitivity to important hepatic receptors known to be modulated by environmental chemicals; importance in human hepatocyte functionality; and hepatotoxicity. […]

| SMILES | outcome | AC50 |
| --- | --- | --- |
| CC(C)OC(=O)C(C)(C)Oc1ccc(C(=O)c2ccc(Cl)cc2)cc1 | inactive | – |
| CSc1ccc(Oc2ccc(S(N)(=O)=O)cc2CN(C)C)cc1C | – | 54.5 µM (active) |
| CC(=O)[C@@]1(O)CC[C@H]2[C@@H]3CCC4=CC(=O)CC[C@]4(C)[C@H]3CC[C@@]21C | inactive | – |
| O=[Si]=O | inactive | – |
| O=C1NC(=O)C(c2ccccc2)(c2ccccc2)N1 | inactive | – |
| CCCCC(CC)COP(=O)(OCC(CC)CCCC)OCC(CC)CCCC (stereo not given) | inactive | – |
| CC(=O)S[C@H](C(=O)N[C@H]1Cc2ccccc2[C@H]2CCC[C@@H](C(=O)O)N2C1=O)C(C)C | inactive | – |
| CC(=O)O[C@]1(C(C)=O)CC[C@H]2[C@@H]3C=C(Cl)C4=CC(=O)[C@@H]5C[C@@H]5[C@]4(C)[C@H]3CC[C@@]21C | inactive | – |
| CCCC[C@H]1CN(CC2CCOCC2)C(=O)OC12CCN(C1(C)CCN(C(=O)c3c(C)ncnc3C)CC1)CC2 | inactive | – |
| O=C1CCCCC1 | inactive | – |
| Cc1cn([C@H]2C=C[C@@H](CO)O2)c(=O)[nH]c1=O | inactive | – |
| O=C(Oc1ccccc1)c1cccc(C(=O)Oc2ccccc2)c1 | inactive | – |
| Cc1ccc(C(C)(C)C)c(O)c1 | inactive | – |
| CO[C@@H]1COCC[C@@H]1N[C@@H]1CC[C@@](C(=O)N2CCc3ncc(C(F)(F)F)cc3C2)(C(C)C)C1 | inactive | – |
| Cc1occc(=O)c1O | inactive | – |
| COc1ccc(OC(F)(F)F)cc1CN[C@H]1CCCN[C@H]1c1ccccc1 | inactive | – |
| CCCCCCC(CCCCCCCCCCC(=O)OCC(COC(C)=O)OC(C)=O)OC(C)=O (stereo not given) | inactive | – |
| CN(C)CCCN1c2ccccc2Sc2ccc(Cl)cc21 | – | 11.8 µM (active) |
| CCCCC(CC)COC(=O)CCCCCCCC(=O)OCC(CC)CCCC (stereo not given) | inactive | – |
| CC(C)c1cccc(C(C)C)c1 | inactive | – |

| SMILES | outcome | AC50 |
| --- | --- | --- |
| CCCCOC(=O)CCCCC(=O)OCCCC | inactive | – |
| S=c1[nH]c2ccccc2s1 | inactive | – |
| Cn1cnc2c1c(=O)[nH]c(=O)n2C | inactive | – |
| NCCOCCOCCN | inactive | – |
| CCOCCOCCO | inactive | – |
| CCCCCCCC(=O)OC | inactive | – |
| N[C@@H](Cc1c[nH]c2ccccc12)C(=O)O | inactive | – |
| COc1ccc(C(=O)Nc2nc3ccccc3c(NCc3ccccc3)c2C#N)cc1 | inactive | – |
| C/C=C/C=C/C(=O)O | inactive | – |
| c1ccc2occc2c1 | inactive | – |
| O=C(O)c1[nH]n(-c2ccc(S(=O)(=O)O)cc2)c(=O)c1N=Nc1ccc(S(=O)(=O)O)cc1 | inactive | – |
| CC(C)NCC(O)c1ccc(O)c(O)c1 (stereo not given) | – | 0.0927 µM (active) |
| Cc1c(C)c2c(c(C)c1O)CCC(C)(COc1ccc(CC3SC(=O)NC3=O)cc1)O2 (stereo not given) | – | 15.8 µM (active) |
| CCCCc1nc2cccnc2n1Cc1ccc(-c2ccccc2-c2nnn[nH]2)cc1 | – | 15.5 µM (active) |
| Cc1ccc(-c2cc(C(F)(F)F)nn2-c2ccc(S(N)(=O)=O)cc2)cc1 | inactive | – |
| CS(=O)(=O)c1ccc([C@@H](C[C@H]2CCC(=O)C2)C(=O)Nc2cnccn2)cc1Cl | – | 2.94 µM (active) |
| Oc1ccccc1O | inactive | – |
| CCc1cc(C2=C(C(=O)O)N(c3ccccc3C(F)(F)F)S(=O)(=O)c3ccccc32)cc2c1OCO2 | – | 30.9 µM (active) |
| OCC(O)CO | inactive | – |
| CC(C)COC(=O)CCCCC(=O)OCC(C)C | inactive | – |
